Compound activity (PubChem BioAssay)
This is a sample that favours compounds with a hit; in the whole collection about 13% have one here.
HCV inh: qHTS Assay for Inhibitors of Hepatitis C Virus (HCV) | Huh7.5.1 HCVcc-Cre infection, luciferase reporter, 44 h | Potency, µM (series often up to 41.8 µM), for the others: top-dose activity change, negative = inhibition, usual class: inhibitors | 3.4% of 340,000 active; active = well fitted inhibition curve with a large enough effect; inconclusive = small, poorly fitted or top-dose-only effect, or another doubt; inactive = no such curve, though single readings can be large or run the other way; note: potency is the fitted concentration of half-maximal effect; % is set by controls: 0 for no effect and ±100 for the full control effect
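After 44 h co-culture of compound, cells and HCVcc-Cre (~0.5 moi), substrate is added for 15 min at room temperature and luciferase measured over 15 sec. Cells were seeded at 1,000/well and pre-cultured 4 h.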
Marburg entry inh: qHTS for inhibitors of binding or entry into cells for Marburg Virus; Marburg virus pseudotyped entry inhibition, cell reporter; Potency, µM (top dose mostly 37.8 µM), without a hit: at the top dose activity change, negative = inhibition, most hits filed as inhibitors; 1.8% of 300,000 active; calls by dose curve; tested in HEK293 cells; note: potency is the fitted concentration of half-maximal effect; % is set by controls: 0 for no effect and ±100 for the full control effect
Lassa entry inh: qHTS for Inhibitors of binding or entry into cells for Lassa Virus; Potency, µM (top dose mostly 37.9 µM), for inactives: at the top dose activity change, negative = inhibition, most hits filed as inhibitors; Lassa virus pseudotype entry inhibition, cell reporter; 1.2% of 300,000 active; calls by dose curve; tested in HEK293 cells; note: potency is the fitted concentration of half-maximal effect; % is set by controls: 0 for no effect and ±100 for the full control effect; nearly all actives have a fitted effect of over 50% in size
FMDV inh: High Throughput Screening for Foot and Mouth Disease Virus Antivirals. AID 1159524, 2015. FMDV antiviral cell-based qHTS. 1.2% of 410,000 active. Potency, µM (series often up to 57.9 µM), for the others: at the highest dose activity change, negative = inhibition, actives largely listed as inhibitors; calls by dose curve; tested in HEK293T cells; note: read-out not given here; potency is the fitted concentration of half-maximal effect; % is set by controls: 0 for no effect and ±100 for the full control effect; nearly all actives have a fitted effect of over 45% in size
Shiga toxin inh: A qHTS for Small Molecule Inhibitors of Shiga Toxin | inhibition, % at 38.7 µM | 9.2% of 290,000 active | Vero cells, Shiga toxin protein synthesis inhibition reporter; in the data active = inhibition mostly above about 28%, no sharp cut-off; inactive = mostly below about 43%; note: 0% is about no effect
Cycloheximide cs: Cycloheximide Counterscreen for Small Molecule Inhibitors of Shiga Toxin; cell reporter, cycloheximide protein synthesis inhibition counterscreen; max response, %; 12% of 300,000 active; AID 2314, 2010; in the data active = max response mostly above about 13%, no sharp cut-off; inactive = mostly below about 14%; note: read at 38.3 µM for the half of the compounds with a filed dose; 0% is about no effect
* marks the source's active call; other numbers are inactive results; ? = inconclusive; / = no result given; [ ] = dose if it differs, or a comment.

SMILES	HCV inh	Marburg entry inh	Lassa entry inh	FMDV inh	Shiga toxin inh	Cycloheximide cs
C/C(=N/OC(=O)c1ccc(C)cc1)C(=O)c1ccc(Br)cc1	31.5%	/	/	0.4%	-12.5	1.2
Cc1cc(NC(=O)CON=C(N)CC(=O)Nc2ccccc2Cl)ccc1Br	?	-3.6%	10.3%	13.7%	/	/
O=C(N/N=C/c1ccc[nH]1)c1cccc([N+](=O)[O-])c1	3.55µM*	3.6%	?	11.1%	10.9	8.0
O=c1[nH]cnc2c1c(-c1ccccc1)cn2-c1ccccc1	-1.3%	/	/	-12.2%	20.6	2.3
CC(C)(C)c1ccc2c(c1)OC(C(=O)N/N=C\c1ccc(-c3cccc(C(=O)O)c3)o1)CO2 (centres undefined)	6.6%	?	11.0%[46.1 µM]	17.5%	147.5*	70.0*
COc1ccc(/C=C(/C#N)C(=O)Nc2cc(C)ccc2C)cc1C(=O)O	0.7%	?	?	-26.6%	-8.9	-1.5
COc1ccc(/C=C2\SC(=O)N(CCc3nnc(N)s3)C2=O)cc1	-12.2%	/	/	-7.7%	103.6*	53.2*
CC(C)c1nnc(NC(=O)CCc2ccccc2)s1	12.0%	/	/	33.0%	27.6	18.9*
O=C(N/N=C/c1ccccc1)c1ccc(-c2ccccc2)cc1	-1.4%	/	/	23.8%	/	6.5
COc1cc(/C=C(/C#N)c2nc3ccccc3[nH]2)ccc1OC(=O)c1ccco1	?	1.7%	1.1%	/	81.6*	27.6*
O=C(Nc1ccccn1)C1COc2ccccc2O1 (centres undefined)	-1.6%	9.1%	14.6%	/	64.4*	31.8*
COc1cc(/C=C2\SC(N)=NC2=O)cc(Cl)c1O	-7.2%	/	/	-4.1%	/	-1.3
CCOC(=O)c1cnn(-c2ccccc2)c1NC(=O)CN1CCCCC1	-3.9%	?	5.6%[46.1 µM]	-17.8%	-2.9	-1.3
CCCCOC(=O)Nc1ccc(S(=O)(=O)Nc2nc(C)cc(C)n2)cc1	2.6%	-6.4%	-22.3%[14.3 µM]	50.1%	-15.7	-1.7
Cc1cccc(N2C(=O)CC(N(O)c3ccccc3)C2=O)c1 (centres undefined)	8.3%	23.3%	29.5%	13.6%	59.4	27.9*
Cc1ccc(/C=c2/sc3n(c2=O)CCCN=3)o1	-6.6%	?	18.1%	0.0%	59.5*	35.1*
COc1ccc(C(=O)NNC(=O)OC(C)(C)C)cc1	11.7%	/	/	-0.6%	-8.3	1.4
CCc1ccc(NC(=O)NCCN2CCN(c3ccc(OC)cc3)CC2)cc1	-11.3%	/	/	-6.7%	-8.9	-4.1
CC(=O)c1sc(NC(=O)COc2ccccc2)nc1C	-12.7%	9.5%[46.1 µM]	-16.2%	52.7%	57.4*	15.3*
Cc1ccc(C)c(N=Cc2c(O)c3ccccc3oc2=O)c1	7.9%	-14.0%	12.0%	22.7%	/	6.0
CC(=O)Nc1ccc(S(=O)(=O)NCc2ccc3c(c2)CCN3C(C)=O)cc1	/	/	1.5%[46.1 µM]	-12.7%	/	/
CC(=O)c1cccc(Oc2ncccn2)c1	-9.6%	/	/	8.9%	3.0	-4.0
O=C(CC(CC(=O)c1ccccc1)c1ccccn1)c1ccccc1	-19.6%	?	?	7.2%	/	/
O=C(Nc1nccs1)c1ccc(COc2c(F)c(F)cc(F)c2F)o1	5.4%	/	/	29.7%	/	/
COc1ccc(C(=O)NC(=S)N2CCC(C)CC2)cc1	-9.2%	?	13.9%	22.9%	41.3	25.6*
SMILES	HCV inh	Marburg entry inh	Lassa entry inh	FMDV inh	Shiga toxin inh	Cycloheximide cs
C/C(=N\Nc1nccnc1Cl)c1ccc([N+](=O)[O-])cc1	-0.7%	15.9%	0.2%	10.1%	66.1*	40.6*
CN(Cc1ccc(OC(F)F)cc1)C(=O)c1cccc(S(=O)(=O)N2CCN(c3ccccc3)CC2)c1	5.01µM*	/	/	20µM*	/	/
O=C(CCN=C1NS(=O)(=O)c2ccccc21)OCC(=O)c1ccc(F)c(F)c1	-13.1%[8.37 µM]	-13.5%[46.1 µM]	6.5%	-4.0%	/	/
c1ccc(OCCOCCN2CCN(C(c3ccccc3)c3ccccc3)CC2)cc1	?	?	?	-20.3%	3.2	-3.3
Oc1cccc(C(=S)N2CCCCC2)c1	-11.3%	5.2%[46.1 µM]	9.9%	-10.2%	19.4	-1.4
O=C(NCCN1CCOCC1)c1sc2ccccc2c1Cl	-10.4%	-22.9%[46.1 µM]	3.7%	0.0%	66.4	22.9*
O=C(NC(c1ccc(F)cc1)c1ccc2ccccc2n1)C1CCN(Cc2ccc(Oc3ccccc3)cc2)CC1 (centres undefined)	/	/	/	-13.6%	/	/
N/C(=N\OS(=O)(=O)c1ccc(Cl)cc1)c1ccccn1	3.5%	?	-19.8%	0.0%	55.6*	16.9*
Cc1[nH]c2ccccc2c1C(=O)CSC(=S)N1CCOCC1	-8.0%	?	3.6%	0.0%	83.8*	16.7*
O=C(COC(=O)c1ccccc1F)NC(=O)NC1CCCC1	2.7%	/	/	9.9%	/	/
COc1ccc(C(CCNCc2ccc(F)cc2)c2ccc(F)cc2)cc1 (centres undefined)	?	14.6µM*	?	23.1%	-25.5	-8.5
CN(C)c1ccnc(Oc2ccc(Cl)cc2)c1C#N	-22.4%	9.9%	?	/	126.7*	69.1*
O=C(c1cccc(C(F)(F)F)c1)C1CCCN(C(=O)CN2CCCC2=O)C1 (centres undefined)	16.6%	0.0%[46.1 µM]	0.1%[46.1 µM]	-5.5%	50.3	17.3*
COC(=O)C(C)(C)ONC(=O)Nc1ccc([N+](=O)[O-])cc1	0.9%	-5.4%[46.1 µM]	-2.7%[46.1 µM]	1.7%	18.3	11.7
C[C@H](NC(=O)c1ccccc1F)C(=O)N1CCC2(CC1)NCCc1[nH]cnc12	16.1%	3.7%[46.1 µM]	?	2.6%	-7.6	-2.5
CC(=O)Nc1ccc(NC(=O)Nc2cccc(Cl)c2)cc1	-25.0%	/	/	15.8%	49.6*	27.3*
Cc1ccc(S(=O)(=O)Nc2ccc(NC(=O)Nc3ccc(F)cc3F)cc2)cc1	?	-20.0%	?	31.8%	-13.7	-3.2
Cc1cc(NC(=O)CN(C)S(=O)(=O)c2ccc3c(c2)CCC(=O)N3)ccc1Br	/	?	-27.5%[46.1 µM]	14.1µM*	/	/
O=S(=O)(Nc1cccc2cccnc12)c1ccccc1O	/	/	/	/	10.8	4.6
COc1ccc(S(=O)(=O)N(C)C)cc1NCC(=O)Nc1ccc(Br)c(C)c1	10µM*	?	-18.7%	-18.1%	-14.9	2.3
CC(=O)c1ccc(/C=C/c2nc3ccccc3n2C)o1	9.9%	?	?	11.6%	60.8*	38.2*
CCOC(=O)Cc1csc(NC(=O)c2ccc(Cl)nc2)n1	-11.1%	?	-25.6%	?	-7.5	-1.8
COCCNc1nc(-c2ccccc2C(F)(F)F)nc2ccccc12	/	/	/	-4.0%	/	/
COc1ccc(/C=C2\C(=O)ON=C2c2ccccc2)cc1OC	-4.3%	/	/	?	44.9	-2.9
CCOc1cc(C(=S)N2CCCC2)ccc1OCc1ccccc1	-12.1%	-5.0%	?	8.6%	-8.0	5.0
Cc1ccccc1CSCC(=O)Nc1ccccc1F	-5.9%	?	-15.1%[46.1 µM]	30.9%	/	43.5*
Cc1cc2nc3c(nc2cc1C)CCCC3	-27.0%	/	/	20.6%	108.3*	58.7*
Cc1oc(-c2ccccc2F)nc1CS(=O)(=O)CC(=O)N1CCN(c2cccc(C(F)(F)F)c2)CC1	/	?	25.3%[46.1 µM]	35.5µM*	/	/
